Laboratory results as given in the supplement of paper PMC11634586.
Structures can show the parent of a compound that is named as a salt.

tested on: NCI-H1688; assay: inhibition of cell viability relative to untreated control (fraction); higher = stronger growth inhibition, active = 0.5 or more; settings: 30 µM; 24 h
Summary of the method: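 NCI-H1688 small cell lung cancer cells were plated in 96-well plates at 3 × 10^3 cells/well, and 24 h later they were exposed to a natural compound library (TargetMol) at 30 µM for 24 h at 37°C with 5% CO2. Viability was measured in triplicate using Cell Counting Kit-8, read as absorbance at 450 nm. Inhibition of cell viability is given as a fraction, calculated from viability normalised to untreated cells.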

Row | Compound | inhibition of cell viability
1 | C=C1C[C@]23C[C@@]1(O)CC[C@H]2[C@@]12C=C[C@H](O)[C@@](C)(C(=O)O1)[C@H]2[C@@H]3C(=O)O [Gibberellic acid] | 0.0962 (inactive)
2 | CCC(C)C(NC(=O)CNC(=O)C(CCC(N)=O)NC(=O)C1CCCN1C(=O)C(CC(=O)O)NC(=O)C(CCCNC(=N)N)NC(=O)C(NC(=O)C(NC(=O)C(N)CCCNC(=N)N)C(C)C)C(C)C)C(=O)NC(CCCNC(=N)N)C(=O)NC(C)C(=O)NC(Cc1c[nH]c2ccccc12)C(=O)NC(C(=O)NC(C)C(=O)NC(Cc1c[nH]c2ccccc12)C(=O)NC(CCCNC(=N)N)C(=O)NC(CC(N)=O)C(=O)NC(CCCNC(=N)N)C(=O)O)C(C)C (centres undefined) [Lysozyme] | 0.471 (inactive)
3 | O[C@H]1[C@H](O)[C@@H](O)[C@H](O)[C@@H](O)[C@H]1O [Inositol] | -0.137 (inactive)
4 | c1ccc2c(Cc3c[nH]c4ccccc34)c[nH]c2c1 [3,3'-Diindolylmethane] | 0.12 (inactive)
5 | C=CCS[S+]([O-])CC=C (centres undefined) [Allicin] | -0.267 (inactive)
6 | CCCCCCCCCCCCCCCCCCOCC(O)CO (centres undefined) [Batyl alcohol] | -0.0252 (inactive)
7 | COc1c(O)cc(O)c2c(=O)cc(-c3ccccc3)oc12 [Wogonin] | -0.0139 (inactive)
8 | COC(=O)C1=CO[C@@H](O[C@@H]2O[C@H](CO)[C@@H](O)[C@H](O)[C@H]2O)[C@@H]2[C@@H](C)[C@@H](O)C[C@H]12 [Loganin] | 0.0696 (inactive)
9 | Cn1c(=O)c2nc[nH]c2n(C)c1=O [Theophylline] | -0.0544 (inactive)
10 | CC(=O)C1=C(O)C=C2Oc3c(C(C)=O)c(O)c(C)c(O)c3C2(C)C1=O (stereo in doubt) [Usnic Acid] | 0.273 (inactive)
11 | OCc1ccc(O[C@@H]2O[C@H](CO)[C@@H](O)[C@H](O)[C@H]2O)cc1 [Gastrodin] | -0.283 (inactive)
12 | O=c1ccc2ccc(O)c(O)c2o1 [Daphnetin] | -0.0337 (inactive)
13 | CC(=O)c1ccc(O)c(C(=O)O)c1 [5-Acetylsalicylic acid] | 0.0598 (inactive)
14 | CC[C@H]1OC(=O)[C@H](C)[C@@H](O[C@H]2C[C@@](C)(OC)[C@@H](O)[C@H](C)O2)[C@H](C)[C@@H](O[C@@H]2O[C@H](C)C[C@H](N(C)C)[C@H]2O)[C@](C)(O)C[C@@H](C)CN(C)[C@H](C)[C@@H](O)[C@]1(C)O [Azithromycin dihydrate] | 0.037 (inactive)
15 | COc1cc(/C=C/C(=O)CC(=O)/C=C/c2ccc(O)c(OC)c2)ccc1O [Curcumin] | 0.315 (inactive)
16 | Oc1cc2c(cc1O)[C@@H]1c3ccc(O)c(O)c3OC[C@]1(O)C2 [Hematoxylin] | 0.0369 (inactive)
17 | COc1cc(CNC(=O)CCCC/C=C/C(C)C)ccc1O [Capsaicin] | 0.0438 (inactive)
18 | C/C1=C2N=C(/C=C3N=C(/C(C)=C4\[N-]C(C(CC(N)=O)C4(C)CCC(=O)NCC(C)OP(=O)([O-])OC4C(CO)OC(n5cnc6cc(C)c(C)cc65)C4O)C4(C)N=C1C(CCC(N)=O)C4(C)CC(N)=O)C(CCC(N)=O)C\3(C)C)C(CCC(N)=O)C/2(C)CC(N)=O.[CH3-].[Co+3] (centres undefined) [Methylcobalamin] | 0.0835 (inactive)
19 | COc1ccc(C2CC(=O)c3c(O)cc(OC4OC(COC5OC(C)C(O)C(O)C5O)C(O)C(O)C4O)cc3O2)cc1OC (centres undefined) [Methyl hesperidin] | 0.00735 (inactive)
20 | O=C(O)c1cc(O)c2c(c1)[C@@H]([C@H]1c3cc(C(=O)O)cc(O)c3C(=O)c3c(O[C@@H]4O[C@H](CO)[C@@H](O)[C@H](O)[C@H]4O)cccc31)c1cccc(O[C@@H]3O[C@H](CO)[C@@H](O)[C@H](O)[C@H]3O)c1C2=O [Sennoside B] | -0.103 (inactive)
21 | CC[C@@]1(O)C(=O)OCc2c1cc1n(c2=O)Cc2cc3cc(O)ccc3nc2-1 [Hydroxy Camptothecine] | 0.97 (active)
22 | CC(C)CCC[C@@H](C)[C@H]1CC[C@H]2[C@@H]3CC[C@H]4CC(=O)CC[C@]4(C)[C@H]3CC[C@]12C [5alpha-Cholestan-3-one] | -0.0937 (inactive)
23 | COc1ccc(-c2coc3cc(O)ccc3c2=O)cc1 [Formononetin] | 0.0427 (inactive)
24 | C[C@H](CCC(=O)NCCS(=O)(=O)O)[C@H]1CC[C@H]2[C@@H]3[C@H](O)C[C@@H]4C[C@H](O)CC[C@]4(C)[C@H]3C[C@H](O)[C@]12C [Taurocholic acid sodium salt hydrate] | -0.0242 (inactive)
